{
  "source": "PubChem BioAssay AID1159554",
  "about": "(Broad Institute, 2015)",
  "note": "Among all 94,000 compounds or so, about 2,100 (2.2%) were called active. Cut-off read from the data, not from the text of the source: active = activity change below about -80%; inconclusive = no clear call, values can overlap the other calls; inactive = above that. Only a selection was taken, and actives are over-represented in it overall.",
  "data": [
    {"test": "Dd2 malaria parasite growth inhibition – SYBR Green fluorescence, single dose replicates, primary screen (AID 1159554)", "settings": "P. falciparum Dd2 growth, 72 h, at 10 µM, hits give low values", "values": [
      {"smiles": "COc1ccc2c3c([nH]c2c1)[C@H](CO)N(Cc1cccc(F)c1)CC31CCN(CC2CC2)CC1", "activity change": "-83.2% (active)"},
      {"smiles": "C/C=C/c1cnc2c(c1)C(=O)N([C@H](C)CO)C[C@@H](C)[C@H](CN(C)Cc1cccc(C(=O)O)c1)O2", "activity change": "27.8% (inactive)"},
      {"smiles": "CO[C@H](CN(C)C(=O)c1cnccn1)[C@@H](C)CN([C@@H](C)CO)S(=O)(=O)c1ccc(C)cc1", "activity change": "25.3% (inactive)"},
      {"smiles": "Cc1ccc(S(=O)(=O)Nc2ccc3c(c2)C(=O)N([C@H](C)CO)C[C@H](C)[C@@H](CN(C)C(=O)Nc2ccc4c(c2)OCO4)OCCCC[C@@H](C)O3)cc1", "activity change": "-34.5% (inactive)"},
      {"smiles": "CCS(=O)(=O)N1CCC2(CC1)CN(S(=O)(=O)c1ccc(C)cc1)[C@H](CO)c1[nH]c3cc(OC)ccc3c12", "activity change": "-53.4% (inactive)"},
      {"smiles": "CCC(=O)N1C[C@H](C)[C@H](OC)CN(C)C(=O)c2cc(NC(=O)Nc3cccc(F)c3)ccc2OC[C@@H]1C", "activity change": "-86.1% (active)"},
      {"smiles": "CCC(=O)N1CCC2(CC1)CN(Cc1cccc(OC)c1)[C@@H](CO)c1[nH]c3cc(OC)ccc3c12", "activity change": "-89.5% (active)"},
      {"smiles": "COc1ccc2c3c([nH]c2c1)[C@H](CO)N(C(=O)Nc1ccc(F)cc1)CC31CCN(CC2CCOCC2)CC1", "activity change": "-81.3% (active)"},
      {"smiles": "COCC(=O)Nc1ccc2c(c1)OC[C@H](C)N(C(=O)c1cnccn1)C[C@@H](C)[C@@H](OC)CN(C)C2=O", "activity change": "-61.6% (inactive)"},
      {"smiles": "COc1ccc2c3c(n(C)c2c1)[C@H](CO)N(Cc1cccnc1)CC31CCN(Cc2cccnc2)CC1", "activity change": "-77.6% (inactive)"},
      {"smiles": "O=C([C@@H]1[C@@H](CO)[C@@H]2Cn3c(ccc(-c4cncnc4)c3=O)[C@@H]2N1C(=O)C1CCC1)N1CCCCC1", "activity change": "34% (inactive)"},
      {"smiles": "CO[C@@H]1CN(C)C(=O)c2ccc(NS(C)(=O)=O)cc2OC[C@@H](C)N(C(=O)CC2CC2)C[C@@H]1C", "activity change": "16.2% (inactive)"},
      {"smiles": "COc1ccc2c3c([nH]c2c1)[C@@H](CO)N(C(=O)NC(C)C)CC31CN(C(=O)C2CCCC2)C1", "activity change": "12.7% (inactive)"},
      {"smiles": "O=C(C[C@@H]1CC[C@@H]2[C@H](COC[C@H](O)CN2C(=O)c2ccncc2)O1)NCc1cc(F)cc(F)c1", "activity change": "1.9% (inactive)"},
      {"smiles": "CC(C)(C)[S@@](=O)N1Cc2cc(C(=O)O)nc(-c3cccc(-c4cccc(F)c4)c3)c2[C@H]1CCO", "activity change": "41.4% (inactive)"},
      {"smiles": "C[C@@H]1CCCCO[C@@H](CN(C)S(C)(=O)=O)[C@H](C)CN([C@@H](C)CO)C(=O)c2cc(NC(=O)Nc3ccc4c(c3)OCO4)ccc2O1", "activity change": "33.8% (inactive)"},
      {"smiles": "Cn1cnc(CCNC(=O)C[C@H]2CC[C@@H]3[C@H](COC[C@H](O)CN3C(=O)C3CC3)O2)c1", "activity change": "-3% (inactive)"},
      {"smiles": "COc1cccc(CNC(=O)C[C@@H]2CC[C@@H]3[C@H](COc4ccc(NC(C)=O)cc4C(=O)N3C)O2)c1", "activity change": "-0.731% (inactive)"},
      {"smiles": "C[C@@H]1CN([C@@H](C)CO)C(=O)c2cc(/C=C/c3ccccc3)cnc2O[C@H]1CN(C)C(=O)C1CCC1", "activity change": "-56.3% (inactive)"},
      {"smiles": "CO[C@H]1CN(C)C(=O)c2ccc(NC(=O)C3CC3)cc2OC[C@@H](C)N(C)C[C@H]1C", "activity change": "24.8% (inactive)"},
      {"smiles": "COc1ccc2c3c([nH]c2c1)[C@H](CO)N(Cc1ccc(F)cc1)CC31CCN(Cc2ccccn2)CC1", "activity change": "-89.5% (active)"},
      {"smiles": "COc1ccc2c3c([nH]c2c1)[C@@H](CO)N(C(=O)c1ccccc1)CC31CCN(Cc2cccnc2)CC1", "activity change": "-47.6% (inactive)"},
      {"smiles": "CCCC(=O)Nc1ccc2c(c1)OC[C@@H](C)N(Cc1ccccc1F)C[C@@H](C)[C@H](OC)CN(C)C2=O", "activity change": "-88.8% (active)"},
      {"smiles": "O=C1CN(Cc2ccc(F)cc2)C[C@H]2[C@@H](c3ccc(Br)cc3)[C@H](CO)N12", "activity change": "-35.6% (inactive)"},
      {"smiles": "COc1ccc2c3c(n(C)c2c1)[C@H](CO)N(C(=O)C1CCCC1)CC31CCN(C(=O)c2ccncc2)CC1", "activity change": "-53.1% (inactive)"},
      {"smiles": "COc1ccc2c3c([nH]c2c1)[C@H](CO)N(S(=O)(=O)c1cn(C)cn1)CC31CCN(CC2CC2)CC1", "activity change": "1.53% (inactive)"},
      {"smiles": "COc1cccc(C#Cc2ccc3c(c2)[C@H]2[C@H](CCN2C(=O)CC2CC2)[C@H](CO)N3)c1", "activity change": "-67.1% (inactive)"},
      {"smiles": "Cc1noc(C)c1S(=O)(=O)Nc1ccc2c(c1)C(=O)N([C@@H](C)CO)C[C@H](C)[C@@H](CN(C)C(=O)Nc1cccc3ccccc13)OCCCC[C@H](C)O2", "activity change": "-88.5% (active)"},
      {"smiles": "C[C@@H](NC(=O)C[C@H]1CC[C@H]2[C@@H](COC[C@@H](O)CN2C(=O)Nc2ccccc2)O1)c1ccccc1", "activity change": "8.13% (inactive)"},
      {"smiles": "CNC(=O)C[C@@H]1CC[C@@H]2[C@H](COC[C@@H](O)CN2S(=O)(=O)c2ccccc2Cl)O1", "activity change": "24.5% (inactive)"},
      {"smiles": "COc1cccc(C#Cc2cnc3c(c2)C(=O)N([C@@H](C)CO)C[C@H](C)[C@@H](CN(C)C(=O)C2CCC2)O3)c1", "activity change": "-74.6% (inactive)"},
      {"smiles": "C[C@H](CO)N1C[C@H](C)[C@H](CN(C)C(=O)C2CC2)Oc2ncc(C#Cc3ccccc3)cc2C1=O", "activity change": "-17.2% (inactive)"},
      {"smiles": "COc1ccc(S(=O)(=O)N(C)C[C@@H]2OCCCC[C@H](C)Oc3ccc(NC(=O)Nc4ccccc4)cc3C(=O)N([C@@H](C)CO)C[C@H]2C)cc1", "activity change": "-79.2% (inactive)"},
      {"smiles": "CO[C@H]1CN(C)C(=O)c2ccc(NC(C)=O)cc2OC[C@@H](C)NC[C@H]1C", "activity change": "19.5% (inactive)"},
      {"smiles": "COc1ccc2c3c(n(C)c2c1)[C@@H](CO)N(C(=O)Nc1cccc(F)c1)CC31CCN(Cc2nccs2)CC1", "activity change": "-73.5% (inactive)"},
      {"smiles": "C[C@H]1CCCCO[C@@H](CN(C)C(=O)C2CCCCC2)[C@@H](C)CN([C@@H](C)CO)C(=O)c2cc(NS(=O)(=O)c3cccs3)ccc2O1", "activity change": "-83.8% (active)"},
      {"smiles": "CCS(=O)(=O)N1CC(=O)N2[C@H](CO)[C@@H](c3ccc(C#CC4CCCC4)cc3)[C@@H]2C1", "activity change": "-15.8% (inactive)"},
      {"smiles": "CO[C@H]1CN(C)C(=O)c2cc(NS(=O)(=O)c3ccccc3)ccc2OC[C@@H](C)N(Cc2nccs2)C[C@@H]1C", "activity change": "-8.31% (inactive)"},
      {"smiles": "COc1ccccc1NC(=O)N1C[C@H]2[C@@H](c3ccccc31)[C@@H](CO)N2C(=O)C1CCCC1", "activity change": "-11.4% (inactive)"},
      {"smiles": "C[C@@H]1CCCCO[C@@H](CN(C)C(=O)Nc2cccc3ccccc23)[C@H](C)CN([C@H](C)CO)C(=O)c2cc(NC(=O)NC3CCCCC3)ccc2O1", "activity change": "-62.1% (inactive)"}
    ]}
  ]
}
